Results published in the supplement of paper PMC13380429.

Test system: Vero E6 infected with SARS-CoV-2
Assay: inhibition of SARS-CoV-2 cytopathic effect; higher = more antiviral protection, active = above 15
Conditions: 48 h

Measured: inhibition of SARS-CoV-2 cytopathic effect

N=C1NC(=O)/C(=C/c2ccc(O)cc2)S1 [mirin]
inactive: 1 nM -0.65% | 8.33 nM 0.66% | 100 nM -0.71% | 833.33 nM -3.88% | 10000 nM 1.33%

CC(C)NCC(O)c1cc(O)cc(O)c1 (stereo not given) [metaproterenol]
inactive: 1 nM -0.95% | 8.33 nM 3.21% | 100 nM 0.75% | 833.33 nM -1.4% | 10000 nM 0.75%

C=C1CC[C@H](O)C/C1=C/C=C1\CCC[C@]2(C)[C@@H]([C@H](C)CCCC(C)(C)O)CC[C@@H]12 [calcifediol]
inactive: 1 nM 0.8% | 8.33 nM -2.15% | 100 nM -3.43% | 833.33 nM -0.54% | 10000 nM 0.11%

CO[C@@]1(NC(=O)C2SC(=C(C(N)=O)C(=O)O)S2)C(=O)N2C(C(=O)O)=C(CSc3nnnn3C)CS[C@@H]21 (stereo not given in full) [cefotetan]
inactive: 1 nM 0.97% | 8.33 nM 1.11% | 100 nM 2.32% | 833.33 nM -0.94% | 10000 nM 0.24%

Cc1c(CN2CCN(C(=O)[C@H](C)O)CC2)sc2c(N3CCOCC3)nc(-c3cnc(N)nc3)nc12
inactive: 1 nM -0.71% | 8.33 nM 0.05% | 100 nM 0.57% | 833.33 nM -5.06% | 10000 nM -12.7%

C#C[C@]1(O)CC[C@H]2[C@@H]3CCC4=C(CCC(=O)C4)[C@H]3CC[C@@]21C [noretynodrel]
inactive: 1 nM 0.57% | 8.33 nM 0.96% | 100 nM 1.22% | 833.33 nM -5.6% | 10000 nM 0.57%

O=C(O)/C=C/CO [trans-4-hydroxycrotonic-acid]
inactive: 1 nM 2.26% | 8.33 nM 3.93% | 100 nM 1.39% | 833.33 nM 5.18% | 10000 nM 4.35%
